# From PubChem BioAssay AID2110 (National Center for Advancing Translational Sciences (NCATS), 2009)
# Records with an inconclusive call do not appear. Activity calls are given as the source filed them. Calls come from the whole dose curve; as a rule, active = well fitted curve in either direction with a large enough effect; inconclusive = small, poorly fitted or top-dose-only effect; inactive = no such curve, though single readings can be large or run the other way.
# Target: Lysosomal alpha-glucosidase (Homo sapiens) (UniProt P10253)
# Experiment: Confirmation of Inhibitors and Activators of Purified Human alpha-Glucosidase Using an Alternate Red Fluorescent Susbtrate
# Details: purified enzyme, red fluorogenic substrate; series mostly up to 63.4 µM
# Method in brief: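 Recombinant human alpha-glucosidase (4 nM) with resorufin-[…] (400 uM) in 50 mM citrate buffer pH 5.0, 0.005% Tween-20, 20 min at room temperature, stopped at pH 10. AC50 from Hill fits.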
row,Structure (SMILES),Potency
1,O=C1Cc2cc(S(=O)(=O)N3CCN(c4cccc(C(F)(F)F)c4)CC3)ccc2N1,14.9 µM [inhibitor] (active)
2,N#Cc1ccc(N2CCN(S(=O)(=O)c3ccc4c(c3)CC(=O)N4)CC2)cc1,3.26 µM [inhibitor] (active)
3,O=S(=O)(c1ccc(Cl)cc1)N1CCN(c2nc(-c3cccs3)nc3ccccc23)CC1,inactive
4,CC(=O)Nc1ccc(S(=O)(=O)N2CCN(c3ccc(C(C)=O)cc3)CC2)cc1,inactive
5,CC(=O)c1ccc(N2CCN(S(=O)(=O)c3ccc4c(c3)C(=O)OC4)CC2)cc1,inactive
6,CCCN1CNc2c(c(=O)[nH]c(=S)n2CCc2ccc(C)c(C)c2)C1,1.12 µM (active)
7,CC(=O)c1ccc(N2CCN(S(=O)(=O)c3ccc4c(c3)CCCC(=O)N4)CC2)cc1,inactive
8,CCCN1CNc2c(c(=O)[nH]c(=S)n2CCc2ccc(C)cc2)C1,11.2 µM (active)
9,CCCN1CNc2c(c(=O)[nH]c(=S)n2CCc2ccc(OC)cc2)C1,6.31 µM (active)
10,COc1ccc(CCn2c(=S)[nH]c(=O)c3nccnc32)cc1OC,inactive
11,CCCCN1C[C@H](O)[C@@H](O)[C@H](O)[C@H]1CO,inactive
12,CCCN1CNc2c(c(=O)[nH]c(=S)n2CCc2ccc(Cl)cc2Cl)C1,1.26 µM (active)
13,CCCN1CNc2c(c(=O)[nH]c(=S)n2CCc2cc(C)ccc2C)C1,3.16 µM (active)
14,N#CC(=C(\N)Sc1ccccc1N)/C(C#N)=C(/N)Sc1ccccc1N,44.7 µM (active)
15,COc1ccc(CCn2c3c(c(=O)[nH]c2=S)CN(C(C)C)CN3)cc1OC,11.2 µM (active)
16,Cc1nc(N=Nc2cc(S(=O)(=O)O)c3cc([N+](=O)[O-])cc(S(=O)(=O)O)c3c2)c(COP(=O)(O)O)c(C=O)c1O,inactive
17,CC(=O)c1ccc(N2CCN(S(=O)(=O)c3ccc4c(c3)CC(C)N4C(C)=O)CC2)cc1 (stereo unspecified),inactive
18,CC(=O)c1ccc(N2CCN(S(=O)(=O)c3ccc4c(c3)n(C)c(=O)n4C)CC2)cc1,inactive
19,COc1ccc(N2CCN(S(=O)(=O)c3ccc4c(c3)CC(=O)N4)CC2)cc1,18.8 µM [inhibitor] (active)
20,CCCN1CNc2c(c(=O)[nH]c(=S)n2CCc2cccs2)C1,7.94 µM (active)
21,CCCN1CNc2c(c(=O)[nH]c(=S)n2CCc2ccsc2)C1,25.1 µM (active)
22,COc1ccc(CCn2c3c(c(=O)[nH]c2=S)CN(CC(C)C)CN3)cc1OC,0.631 µM (active)
23,O=S(=O)(c1ccc(Cl)cc1)N1CCN(c2nc(Nc3cc(Cl)ccc3O)nc3ccccc23)CC1,inactive
24,CCCN1CNc2c(c(=O)[nH]c(=S)n2CCc2cc(C)cc(C)c2)C1,3.16 µM (active)
25,OCCNc1nc(-c2cccs2)nc2ccccc12,inactive
26,CCCN1CNc2c(c(=O)[nH]c(=S)n2CCC)C1,inactive
